Results on ten compounds are retold here after PubChem BioAssay AID687009 (National Center for Advancing Translational Sciences (NCATS), 2013).

Results filed as inconclusive are left out. A call without a number means that no potency is given here. The source made the active and inactive calls. Calls come from the whole dose curve; as a rule, active = well fitted curve in the direction sought with a large enough effect; inconclusive = small, poorly fitted or top-dose-only effect, or another doubt; inactive = no such curve, though single readings can be large or run the other way.

In the experiment the target is Lysine-specific histone demethylase 1A (Homo sapiens) (UniProt O60341). The experiment is described as follows: qHTS Assay for Inhibitors of Human Jumonji Domain Containing 2E (JMJD2E): Counterscreen with LSD1. Conditions: Amplex Red/HRP fluorescence; series mostly up to 57.1 µM. The text has this:
The fine interplay among methylation states of several lysine residues on the tails of histone proteins is a major determinant of the transcriptional state of the associated DNA coding regions and is commonly referred to as the histone code. Histone lysine demethylases catalyze the removal of methyl groups from methylated lysine sidechains on histones H3 and H4, thus antagonizing the reactions catalyzed by histone lysine methyltransferases. […] In search for novel inhibitors of JMJD2E demethylase, a member of the largest set of histone demethylases belonging to the Fe(II) and 2-oxoglutarate oxygenase (2OG) superfamily, we performed a quantitative high-throughput screen (Inglese 2006) by using an assay which utilizes a trimethylated peptide substrate corresponding to a fragment of histone H3 (sequence ARKme3STGGK) with detection of the formaldehyde co-product in real time by a formaldehyde dehydrogenase (FDH) coupled reaction. FDH catalyzes oxidation of formaldehyde to formic acid with the concomitant reduction of the non-fluorescent beta-nicotinamide adenine dinucleotide hydrate (NAD+) cofactor to the fluorescent NADH co-product. Compounds that were validated hits were screened against the histone LSD1 histone demethylase. […] NIH Chemical Genomics Center [NCGC] NIH Molecular Libraries Probe Centers Network [MLPCN] MLPCN Grant: MH084681 Assay Submitter (PI): Udo Oppermann, Structural Genomics Consortium, University of Oxford
The assay was performed in a buffer containing 10 mM HEPES, Na pH 7.5, 5 mM MgCl2, 50 mM KCl, 0.01% Nonidet P-40, and 0.1% BSA. LSD1 was sourced from BPS Bioscience (Cat. No. 50100, San Diego, CA) and the substrate peptide was synthesized and purified by Tufts University Core Facilities (Boston, MA). Reagents (3 microL) containing either buffer-only (inhibited control) or LSD1 (120 nM) were dispensed into a 1,536-well Aurora black solid bottom cycloolefin plate (see Table 1 for protocol steps). Compounds (23 nL) were transferred via Kalypsys pintool equipped with a 1,536-pin array. The plate was incubated for 10 min at room temperature, followed by the addition of 1 microL 4 X substrate (10 mM HEPES, pH 7.5, 8 U/mL HRP, 800 µM Amplex Red, and 200 microM H3K4Me2 peptide [Sequence H-ARTXQTARKSTGGKAPRKQLA-NH2, where X = Nepsilon,Nepsilon-dimethyl-L-lysine]) to start the reaction. The plate was then centrifuged at 1,000 rpm for 15 seconds, and the fluorescence intensity was recorded on a ViewLux High-throughput CCD imager (Perkin-Elmer) using standard TAMRA optics (525 nm excitation and 598 nm emission). The plate was then incubated for 30 min at room temperature, and a second read on the ViewLux was performed. The fluorescence intensity difference over the 30 min was used to calculate the respective reaction rate for each well.
Regarding `CN(C)CCCN1CCCN(C(=O)c2cccc(-c3cc(O)c4ncccc4c3)c2)C1`, the Potency is 10.8 µM (active).

Regarding `NC(=O)c1ccnc2c(O)cccc12`, the Potency result is “inactive”.

Regarding `CN1CCN(C(=O)c2ccc(-c3cnc4c(O)ccc(C(=O)O)c4c3)cc2)CC1`, the Potency result was “inactive”.

For the compound `CN(C)CCCNC(=O)c1ccc(-c2cnc3c(O)ccc(C(=O)O)c3c2)cc1`, the Potency result was “inactive”.

Turning to `O=C(O)c1ccc(O)c2ncc(C3CCNCC3)cc12`, the Potency result is “inactive”.

Turning to `O=C(O)c1ccc(O)c2ncc(-c3ccc(C(=O)N4CCNCC4)cc3)cc12`, the Potency result was “inactive”.

With `O=C(O)c1ccc(O)c2ncc(-c3ccc(N4CCOCC4)cc3)cc12`, the Potency result is “inactive”.

`O=C(O)c1ccnc2c(O)cccc12`: the Potency entry was “inactive”.

Turning to `O=C(O)c1ccc(O)c2ncc(-c3cccc(N4CCOCC4)c3)cc12`, the Potency entry was “inactive”.

`O=C(O)c1ccc(O)c2ncccc12`: the Potency result was “inactive”.
